Pf apPOL inh = Pf-apPOL DNA polymerase inhibition; Recombinant Pf-apPOL, molecular beacon fluorescence, 1.5 h; inhibition, % at 10 µM; hit rate 0.25% among 210,000
mHTT-CaM PPI inh = disrupts binding of mutant huntingtin to calmodulin; hit rate 3.6% among 190,000; inhibition, % at 15 µM; AlphaScreen His-mHTT/GST-CaM binding, luminescence; AID 1671202; P42858;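 note: 0% = both proteins with DMSO and 100% = one protein alone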
Target sequence (P42858 whole entry, looked up, stated change not applied): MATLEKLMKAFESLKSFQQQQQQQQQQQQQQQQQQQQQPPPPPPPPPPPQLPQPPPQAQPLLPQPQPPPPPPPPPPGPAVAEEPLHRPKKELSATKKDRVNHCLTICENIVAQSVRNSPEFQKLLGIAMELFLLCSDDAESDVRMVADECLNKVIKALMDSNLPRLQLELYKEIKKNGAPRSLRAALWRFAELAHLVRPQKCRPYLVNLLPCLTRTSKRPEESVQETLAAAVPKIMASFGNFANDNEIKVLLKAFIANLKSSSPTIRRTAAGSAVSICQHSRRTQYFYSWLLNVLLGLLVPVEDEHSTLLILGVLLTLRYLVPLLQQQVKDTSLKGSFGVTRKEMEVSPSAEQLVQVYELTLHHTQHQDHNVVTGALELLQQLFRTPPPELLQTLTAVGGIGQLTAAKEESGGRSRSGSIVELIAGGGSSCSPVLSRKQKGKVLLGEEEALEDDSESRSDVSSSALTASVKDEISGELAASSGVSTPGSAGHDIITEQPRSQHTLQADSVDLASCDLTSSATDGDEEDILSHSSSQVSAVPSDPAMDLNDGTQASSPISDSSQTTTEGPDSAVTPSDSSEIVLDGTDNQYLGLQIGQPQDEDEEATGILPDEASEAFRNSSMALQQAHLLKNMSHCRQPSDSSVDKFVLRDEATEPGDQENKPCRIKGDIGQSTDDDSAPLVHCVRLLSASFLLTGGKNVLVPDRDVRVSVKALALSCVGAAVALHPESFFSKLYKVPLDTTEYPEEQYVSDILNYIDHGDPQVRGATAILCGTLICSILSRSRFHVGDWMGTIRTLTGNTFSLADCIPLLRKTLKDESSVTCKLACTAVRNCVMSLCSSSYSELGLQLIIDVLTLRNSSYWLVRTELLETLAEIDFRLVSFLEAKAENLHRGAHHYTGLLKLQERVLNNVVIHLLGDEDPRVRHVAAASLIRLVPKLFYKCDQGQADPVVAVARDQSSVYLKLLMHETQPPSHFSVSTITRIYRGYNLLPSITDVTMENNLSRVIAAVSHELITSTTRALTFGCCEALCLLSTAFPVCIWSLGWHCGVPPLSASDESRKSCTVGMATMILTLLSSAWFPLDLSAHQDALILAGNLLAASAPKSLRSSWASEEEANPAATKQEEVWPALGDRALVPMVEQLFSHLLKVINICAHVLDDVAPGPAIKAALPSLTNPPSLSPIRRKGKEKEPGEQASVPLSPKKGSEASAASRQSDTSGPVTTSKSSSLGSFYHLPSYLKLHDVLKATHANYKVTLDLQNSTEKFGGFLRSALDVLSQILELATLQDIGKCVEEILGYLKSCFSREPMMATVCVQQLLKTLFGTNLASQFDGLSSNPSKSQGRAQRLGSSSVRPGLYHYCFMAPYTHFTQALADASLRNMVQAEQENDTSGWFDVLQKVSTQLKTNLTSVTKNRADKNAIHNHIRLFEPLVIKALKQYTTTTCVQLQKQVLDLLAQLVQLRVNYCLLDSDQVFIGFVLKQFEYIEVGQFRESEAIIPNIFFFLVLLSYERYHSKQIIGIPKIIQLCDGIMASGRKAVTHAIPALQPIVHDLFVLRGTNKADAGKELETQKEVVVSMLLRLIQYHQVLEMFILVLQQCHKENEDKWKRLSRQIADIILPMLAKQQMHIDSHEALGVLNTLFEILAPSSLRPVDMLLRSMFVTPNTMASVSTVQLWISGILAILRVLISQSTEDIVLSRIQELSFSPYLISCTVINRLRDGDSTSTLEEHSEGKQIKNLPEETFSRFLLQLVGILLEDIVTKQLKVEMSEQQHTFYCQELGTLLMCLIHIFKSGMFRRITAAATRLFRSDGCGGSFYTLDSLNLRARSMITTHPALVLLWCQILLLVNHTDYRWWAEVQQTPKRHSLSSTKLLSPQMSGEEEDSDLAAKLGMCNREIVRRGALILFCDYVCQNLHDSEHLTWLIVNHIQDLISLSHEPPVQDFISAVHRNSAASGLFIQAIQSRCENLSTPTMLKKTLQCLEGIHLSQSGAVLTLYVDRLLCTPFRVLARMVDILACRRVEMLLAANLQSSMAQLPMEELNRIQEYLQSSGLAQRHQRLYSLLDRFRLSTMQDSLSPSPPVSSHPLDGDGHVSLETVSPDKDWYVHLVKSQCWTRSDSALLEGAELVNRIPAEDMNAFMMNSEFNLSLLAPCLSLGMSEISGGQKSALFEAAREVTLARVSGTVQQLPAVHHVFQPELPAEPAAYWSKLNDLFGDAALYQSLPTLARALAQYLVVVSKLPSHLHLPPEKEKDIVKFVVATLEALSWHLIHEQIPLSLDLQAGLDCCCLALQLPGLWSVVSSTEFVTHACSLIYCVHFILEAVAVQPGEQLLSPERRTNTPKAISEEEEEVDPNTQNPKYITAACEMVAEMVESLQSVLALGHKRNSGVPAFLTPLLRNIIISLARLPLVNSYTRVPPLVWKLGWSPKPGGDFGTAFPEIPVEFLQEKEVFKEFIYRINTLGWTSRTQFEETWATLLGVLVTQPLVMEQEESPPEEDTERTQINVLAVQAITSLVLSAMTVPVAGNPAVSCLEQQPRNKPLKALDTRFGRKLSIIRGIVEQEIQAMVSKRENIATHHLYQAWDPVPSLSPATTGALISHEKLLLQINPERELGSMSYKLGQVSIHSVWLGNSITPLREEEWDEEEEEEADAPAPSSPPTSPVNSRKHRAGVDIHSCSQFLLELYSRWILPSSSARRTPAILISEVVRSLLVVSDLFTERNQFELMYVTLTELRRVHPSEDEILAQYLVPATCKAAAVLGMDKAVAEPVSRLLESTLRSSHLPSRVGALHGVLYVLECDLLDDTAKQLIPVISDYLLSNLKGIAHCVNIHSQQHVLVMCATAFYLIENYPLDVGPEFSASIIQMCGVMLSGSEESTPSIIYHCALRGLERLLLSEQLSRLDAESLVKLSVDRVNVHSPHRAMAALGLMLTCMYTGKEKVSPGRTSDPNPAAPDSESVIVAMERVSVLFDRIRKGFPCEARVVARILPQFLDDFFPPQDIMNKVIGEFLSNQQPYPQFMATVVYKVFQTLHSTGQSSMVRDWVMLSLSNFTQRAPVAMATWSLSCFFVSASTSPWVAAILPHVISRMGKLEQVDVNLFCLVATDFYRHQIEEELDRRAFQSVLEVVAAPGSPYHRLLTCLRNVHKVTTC
* marks the source's active call; other numbers are inactive results; · = no result shown. This excerpt belongs to a sample that is enriched for hits. Cut-off read from the data, not from the text of the source: active = inhibition above about 50%; inactive = the rest.

SMILES	Pf apPOL inh	mHTT-CaM PPI inh
CC(=O)c1ccc(NS(=O)(=O)c2ccc(N/C=C/C(=O)c3cccs3)cc2)cc1	60*	2
Cc1nc2c(C(=O)N3CCCCC3)cnn2c(C)c1Cc1ccccc1Br	-9	41
O=c1[nH]nc(SCc2ccc(F)cc2)c(=O)[nH]1	1	-5
COc1ccc(C)cc1NC(=O)N1CC2CCCN2c2ccccc21 (centres undefined)	0	83*
CC1=NN(c2ccccc2)C(=O)/C1=C/c1ccc(Oc2ccc([N+](=O)[O-])cc2[N+](=O)[O-])cc1	0	52*
CC1(C)CC(=O)C2=C(C1)N=C1c3ccccc3C(=O)C1C2c1cc(Br)ccc1O (centres undefined)	-5	59*
Cn1c(C(=O)NC2CC2)cc2c1CCN(Cc1ccc(F)cc1)C2	-2	22
Cc1cccc(Cn2c(CN3CCC(C(=O)NCc4ccco4)CC3)cc3ccccc32)c1	1	36
COc1cccc(C2C3=C(Nc4ncnn42)c2ccccc2OC3c2ccc(OC)c(OC)c2)c1 (centres undefined)	-5	32
COc1ccc(N2CCN3c4ccccc4CC(C(=O)N4CCOCC4)C3C2)cc1 (centres undefined)	-2	56*
CC(=O)c1ccc2c(c1)C1C=CCC1C(c1ccc(Cl)cc1Cl)N2 (centres undefined)	6	37
COc1cccc2c1OC1(CCCCC1)N1N=C(c3cccs3)CC21 (centres undefined)	-24	43
Cc1ccc(OCC(=O)N2CCCC2c2nc(-c3cccc(C)c3)no2)cc1 (centres undefined)	0	80*
C=CCN1C(=O)C(O)(CC(=O)c2ccc3c(c2)CCCC3)c2ccccc21 (centres undefined)	2	57*
O=C(Cc1c[nH]c2ccccc12)N(Cc1cccs1)C1(C(=O)NC2CCCC2)CCCCC1	-6	0
O=C(NC1CCc2ccccc21)c1cc2c(s1)CN(C1CCCC1)C2 (centres undefined)	6	18
CCC(=O)Nc1nc(C)c(-c2csc(Nc3cccc(C(C)=O)c3)n2)s1	-5	10
CCN1CCN(C(=O)c2cnn(-c3ccc(Cl)c(Cl)c3)c2C(C)C)CC1	-21	39
Cc1ccc(C)c(CN2C(=O)NC3(CCN(C(=O)c4ccc(F)cc4Cl)CC3)C2=O)c1	-5	7
COc1cccc(-c2nc(C3CCN(C(=O)c4ccccc4)CC3)no2)c1	0	13
N#CC1=C(N)C(C#N)(C#N)C(c2ccc(Cl)cc2Cl)C2CCCC=C12 (centres undefined)	2	49
CCn1c(N2CCC(C(=O)Nc3ccc(F)cc3)CC2)cc(=O)n(C)c1=O	-6	28
COc1cccc(C(=O)Oc2ccc3c(c2)OC(=Cc2ccco2)C3=O)c1	1	15
NC1=NN(c2ccccc2)CC1	3	5
O=C(Nc1ccc([N+](=O)[O-])cc1)N1CCN(c2ccccn2)CC1	2	0
SMILES	Pf apPOL inh	mHTT-CaM PPI inh
Cc1ccc(NC(=O)CN2CCC3(CC2)N=C(c2ccccc2)C(=O)N3)c(C)c1	-4	56*
O=C(C1CCCCC1)N1C[C@@H](n2cc(-c3ccc(F)cc3)nn2)[C@H](O)C[C@@H]1c1ccccc1	0	-3
COc1ccccc1NC(=O)N1CCc2[nH]cnc2C1c1ccccn1 (centres undefined)	-4	36
COc1cc2c(cc1OC)C(COc1ccc(C(C)C)cc1)N(C(=O)CC1CCCCC1)CC2 (centres undefined)	4	13
COC(=O)c1ccc(OCC2c3cc(OC)c(OC)cc3CCN2C(=O)C2CC2)cc1 (centres undefined)	-7	30
CCOC(=O)c1c(C(C)(C)C)oc2cc(Br)c(O)cc12	21	7
COc1ccc(C(=O)COc2nc(-c3ccccc3)cc(C(F)(F)F)c2C#N)cc1	-9	·
COc1ccc(Nc2ncc3c(n2)CCN(Cc2ccccc2OC)C3)cc1	-11	45
COc1ccc(C2=CC(c3cccc(Br)c3)n3nc(CCCO)nc3N2)cc1OC (centres undefined)	-6	53*
COc1ccc(/C=C2\C(=O)Nc3ccc(Br)cc32)cc1O	-8	99*
O=C(NCC1CCCO1)c1cc2n(n1)C(C(F)(F)F)CC(c1ccc(Cl)c(Cl)c1)N2 (centres undefined)	-8	54*
CC(C)(C)C1CCC2(CC1)NC(=O)N(CC(=O)NCc1ccc3c(c1)OCO3)C2=O (centres undefined)	-1	8
Cc1cc(NS(=O)(=O)c2cccc([N+](=O)[O-])c2)c(Br)c(C)c1O	-2	-1
CCn1ccc2sc(C)c(C(=O)N3CCC(Cc4ccccc4)CC3)c2c1=O	-2	80*
Cc1ccc(N2C=C(C#N)S(=O)(=O)c3ccc(Cl)cc32)cc1	-6	-2
Cc1cc(F)ccc1NC(=O)Cc1nc(-c2ccccn2)n[nH]1	-12	99*
COc1ccc(CNC(=O)c2cnn3c2NC(c2ccc4c(c2)OCO4)CC3C(F)(F)F)cc1 (centres undefined)	-7	27
COc1ccc(/C=C/C(C)=C/C(=O)O)c(OC)c1	-2	-2
COc1ccc(-c2nc3n(n2)C(c2ccccc2)C2=C(CCCC2=O)N3)cc1OC (centres undefined)	0	60*
CCCCC#Cc1cncc(C(=O)NN=Cc2cccs2)c1	1	·
COc1ccc(/C=C2/N=C(c3ccccc3C)OC2=O)c(OC)c1OC	6	12
COc1ccccc1C(=O)Nc1ccc(N2CCCC2)cc1	0	61*
COc1ccccc1NC(=O)c1cc2c(n1C)CCN(Cc1ccc(C)cc1)C2	-4	25
O=C(O)c1ccc(Nc2nc(-c3cccnc3)cs2)cc1	-4	-4
CCOc1ccc(NC(=O)CN2CCc3ccccc3C2C(=O)N2CCC(C)CC2)cc1 (centres undefined)	-3	13
SMILES	Pf apPOL inh	mHTT-CaM PPI inh
Cc1ccc(NC(=O)CCN2CCN(C/C=C/c3ccccc3)CC2)cc1	-10	42
O=C(NC(Nc1ccccc1)C(Cl)(Cl)Cl)c1ccc(F)cc1 (centres undefined)	-4	-9
COc1ccc(C=C2Oc3cc(C)c(CN4CCN(C)CC4)c(O)c3C2=O)cc1	13	79*
O=C(Nc1ccc(S(=O)(=O)Nc2nccs2)cc1)C(Cl)Cl	-6	7
Clc1ccccc1C1Cn2cnc(-c3nc(-c4ccccn4)no3)c2CO1 (centres undefined)	0	100*
COc1cc(CN2CCCC2c2cc(C(C)C)no2)ccc1O (centres undefined)	3	6
CCOc1cccc2cc(C(N)=O)c(=NCc3ccccc3)oc12	-1	-2
O=C(c1ccccc1)N1CCN(c2[nH]ncc2-c2ccccc2)CC1	-4	77*
O=C(Nc1cc(F)cc(F)c1)C1CCCN(c2ncc(-c3ccccc3)cn2)C1 (centres undefined)	-3	-6
c1cc(CN2CCCCCCC2)cs1	-4	0
COc1ccc(OC)c(Nc2nc(Cl)nc(Nc3cc(OC)ccc3OC)n2)c1	-2	53*
CSc1ccc(Cl)c(C(=O)Nc2c(C)n(C)n(-c3ccccc3)c2=O)c1	63*	-2
CCCCC(=O)NC(c1ccccc1Cl)c1ccc2cccnc2c1O (centres undefined)	-1	99*
CCOc1cc(/C=C2\SC(=Nc3ccccc3)NC2=O)cc(Br)c1O	-52	86*
O=S(=O)(c1ccc(C2CCCCC2)cc1)N1CCC(CN2CCCCC2)CC1	-5	3
COc1ccc(C2CC(c3ccc(Cl)cc3)Nc3nnnn32)cc1OC (centres undefined)	-6	6
Cc1ccc(S(=O)(=O)N2CCC(=O)N([C@H](COCc3cccc(C(F)(F)F)c3)Cc3ccccc3)CC2)cc1	-4	6
O=C(NCc1cccnc1)C1CCN(Cc2cc3ccccc3n2Cc2ccccc2)CC1	3	68*

Screening results (PubChem BioAssay)
